# Screening data from PubChem.
# Nrf2 block = inhibitors of Nrf2 signaling; A549 ARE-Fluc reporter, luciferase luminescence, 18-24 h; Potency, µM (titrated, usually from 46 µM), for the others: at the top dose activity change, negative = inhibition, actives largely listed as inhibitors; 360,000 compounds, 2.1% hits; AID 504444; note: % is set by controls: 0 for no effect and ±100 for the full control effect; nearly all actives have a fitted effect of over 60% in size
#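 Concentration-response testing used A549 ARE_Fluc cells at 5000 cells/well. Following an 18-24 h compound incubation, viability was read by fluorescence (Ex 405/Em 525) and luciferase output by luminescence.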
# Nrf2 ARE act = activates Nrf2 signaling; AREc32 ARE-luciferase reporter (MCF7-derived line), luminescence, 24 h; Potency, µM (top dose mostly 46.1 µM), without a hit: at the highest dose activation, actives largely listed as activators; 410,000 compounds, 0.31% hits; note: % of control where 0% means no effect; nearly all actives have a fitted effect of over 65% in size
#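 For detection, Steady-Glo was added and plates sat 30 min at RT; before that, AREc32_Fluc cells grown overnight in OPTI-MEM/5% FBS had been treated with 23 nL compound for 24 hr at 37 deg C.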
# PINK1 modulator = modulators of PINK1 expression | 410,000 compounds, 0.2% hits | PINK1 immunofluorescence, high-content cytometry, 24 h | AID 624263 | Potency, µM (doses to about 76.6 µM), inactives show at the highest dose activation (PINK1 increase), most hits filed as activators; active = well fitted activation curve with a large enough effect; inconclusive = small, poorly fitted or top-dose-only effect; cell line not stated here; note: % of control where 0% means no effect; nearly all actives have a fitted effect of over 65% in size
#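 Compound titrations (5 concentrations, 24 h) on a stable cell line; DMSO and CCCP controls. Endpoint: fixed-cell PINK1 immunofluorescence with mitochondrial, cell and nuclear markers, scanned by microplate cytometer.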
# A549 tox = counter-screen for Nrf2 inhibitors: cytotoxicity in A549 cells | A549 ARE-Fluc cells, CellTiter-Fluor viability, 18-24 h | Potency, µM (top dose mostly 46 µM), for the others: at the highest dose activity change, negative = cytotoxicity, usual class: inhibitors | 390,000 compounds, 0.16% hits; note: % is set by controls: 0 for no effect and ±100 for the full control effect
#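 Cytotoxicity counterscreen: CellTiter-Fluor fluorescence was measured in A549 ARE_Fluc cells after 18-24 h of compound exposure in a concentration series. The subsequent BugLite luminescent read reports ARE-luciferase activity.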
# Epigenetic derep = epigenetic control regulation, reporter derepression; murine LDR cells, GFP reporter derepression, 30 h; Potency, µM (top dose mostly 53.9 µM), without a hit: at the highest dose GFP activation, hits mostly activators; 280,000 compounds, 0.2% hits; AID 1865; note: % of control where 0% means no effect; nearly all actives have a fitted effect of over 60% in size
#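 GFP-positive cell count by laser-scanning cytometry (objects 20–120 um) after 30 h, 37 C compound exposure of murine LDR cells; reporter is CMV-GFP integrated at a silenced locus, inducible by HDAC or DNMT inhibitors.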
# Starred values were filed as active, the others as inactive; ? = inconclusive; . = not tested or not shown; [ ] = remark or other dose. In the library only some 2.4% were active in any assay of this set; here they are far more common. Unless noted, calls come from the whole dose curve; as a rule, active = well fitted curve in the direction sought with a large enough effect; inconclusive = small, poorly fitted or top-dose-only effect, or another doubt; inactive = no such curve, though single readings can be large; an effect the other way counts as inactive or inconclusive. Potency is the fitted concentration of half-maximal effect.
SMILES,Nrf2 block,Nrf2 ARE act,PINK1 modulator,A549 tox,Epigenetic derep
COc1ccc(C(=O)Nc2ccc(-c3ccc(C)o3)cc2)cc1S(=O)(=O)N1CCOCC1,18.4µM*,3.6%,2.0%,?,-1.0%
O=[N+]([O-])c1ccc(O)c2ncccc12,3.66µM*,-2.1%,-0.3%,13µM*,6.31µM*
COc1cccc(-c2ccc(O)c(CNCc3cccc(OC)c3OC)c2)n1,.,.,0.8%,.,.
CCn1nc(C(=O)Nc2ccccc2C)c(Cl)c1Cl,4.5%,4.3%,0.1%,-4.6%,7.6%
COc1ccc(-n2c(=S)[nH]c3cc(C(=O)Nc4ccc(F)cc4)ccc3c2=O)c(OC)c1,20.6µM*,4.0%,1.4%,1.4%,.
O=c1[nH]c(=S)[nH]c2n[nH]nc12,.,.,1.6%,.,.
O=[N+]([O-])c1cccc(-c2cnc3ccccc3n2)c1,?,6.31µM*,-0.9%,5.9%,-1.0%
O=C(CC(Sc1ccccc1)c1cccs1)c1ccco1 (stereo unspecified),9.6%,17.8µM*,.,-3.6%,-0.7%
CCOC(=O)N1CCC(NC(=O)c2ccc3c(c2)N=C(C)c2ccccc2S3)CC1,20.6µM*,2.5%,0.0%,-4.5%,.
Cc1ccc(S(=O)(=O)CCC(=O)N2CCN(c3ccc([N+](=O)[O-])cc3)CC2)cc1,20.6µM*,1.7%,-2.0%,-5.1%,.
COc1ccc(C(=O)Nc2ccc3nc(SCC(=O)N4CCCC4)sc3c2)cc1,-8.5%,5.0%,5.0%,-2.5%,-2.4%
CC(C)(C)c1ccc(C(=O)Nc2cccc(C(=O)N3CCOCC3)c2)cc1,8.2µM*,1.7%,-0.2%,?,.
COc1cccc(CN2CCCC(c3nc(-c4ccncc4)ncc3-c3ccccc3)C2)c1O (stereo unspecified),.,.,3.6%,.,.
Cc1ccc(CN(C(=O)c2ccc(F)cc2)c2ccccn2)o1,-7.2%,0.0%,0.0%,3.3%,1.6%
COc1cccc(CCNc2ncnc3c2nnn3C)c1,.,3.8%,-9.4%,-7.3%,1.4%
Cc1cccc(NC(=S)/N=C(\N)Nc2nc(C)c3ccc(C)cc3n2)c1,14.6µM*,3.7%,6.5%,?,0.0%
COC(=O)C(=Cc1ccc(OCc2ccc([N+](=O)[O-])cc2)c(OC)c1)C(=O)OC,?,8.91µM*,-3.3%,?,-2.4%
COc1ccc(OC)c(C2c3c(-c4ccc(Br)cc4)n[nH]c3C(=O)N2c2ccc(Cl)cc2)c1 (stereo unspecified),?,-1.2%,?,-13.5%,8.7%
COc1cccc(/C=C(/C#N)c2ccc(F)cc2)c1OCc1cccc(C(=O)O)c1,0.4%,3.3%,2.8%,0.2%,0.0%
O=C(c1ccc(N2CCCC2)c([N+](=O)[O-])c1)N1CCc2ccccc2C1,?,2.9%,4.1%,-20.8%,.
CCOC(=O)/C(C#N)=C1\Nc2ccccc2N=C1N(CC(C)C)CC(C)C,8.2%,-0.7%,?,-3.8%,-2.0%
Cc1ccc(O)c(N=Cc2sc3ccccc3c2Cl)c1,2.1%,?,?,-5.0%,1.0%
N#Cc1ccc(C(=O)Nc2ccn(-c3ccccc3)n2)cc1,23.1µM*,2.7%,-0.9%,-18.4%,0.0%
C[C@@H]1CN(Cc2ccc3c(c2)CN(Cc2cccc4c2OCO4)CCO3)C[C@H](C)O1,.,.,-0.3%,.,.
O=C(NC(c1ccc(Cl)cc1)c1cc(Cl)c2cccnc2c1O)c1cccnc1 (stereo unspecified),10.3µM*,2.9%,1.1%,?,?
SMILES,Nrf2 block,Nrf2 ARE act,PINK1 modulator,A549 tox,Epigenetic derep
Oc1c(C=NCc2ccncc2)sc2ccccc12,21.2%,14.1µM*,-0.3%,-13.1%,0.0%
Cc1cc(Oc2ccc(C#N)cc2)nc(NCc2ccccc2)n1,16.4µM*,0.2%,0.5%,-7.0%,-1.8%
CCOc1cc(/C=N\NC(=O)c2ccc(NC(=O)C(C)(C)C)cc2)ccc1OC(=O)c1ccc(C)cc1,10.3µM*,-1.0%,2.2%,-7.2%,0.8%
COc1cccc(/C=C/c2ccccn2)c1O,6.8%,8.91µM*,1.4%,1.7%,-2.4%
Cc1nc2ccccn2c1C(=O)NNS(=O)(=O)c1ccc(C(C)(C)C)cc1,9.2µM*,-1.0%,1.9%,-1.9%,0.1%
COc1ccc(-c2nc(C(N)=O)c3[nH]c(=O)n(-c4cccc(Cl)c4)c3n2)cc1OC,25.9µM*,3.7%,2.5%,?,0.0%
Cc1ccc(Nc2nc(C#N)nc(NC3CCCC3)n2)cc1,18.0%,.,.,-0.7%,.
Cc1ccc2c(c1)-c1c(cnn1CC(=O)N1CCN(c3cccc(C(F)(F)F)c3)CC1)CO2,?,0.0%,-0.2%,?,0.8%
O=C(NCC(c1cccnc1)N1CCN(c2ccccc2F)CC1)OCc1ccccc1 (stereo unspecified),20.6µM*,0.6%,2.3%,-21.7%,-5.1%
Cn1c(COc2ccc(Cl)cc2)nnc1SCc1ncc(-c2ccccc2)o1,16.4µM*,2.2%,-2.9%,-29.8%,1.9%
CC(C)/C=C1\CC/C(=C\c2ccc(N(C)C)cc2)C1=O,3.7%,5.6%,17.3%,-2.9%,2.0%
COc1cc(Cl)c(C)cc1N1C(=O)[C@@H]2C[C@H]1CN2Cc1ccccn1,.,.,1.3%,.,.
CCOC(=O)/C(C#N)=C1/C=C(C)NC(c2ccccc2O)=N1,13µM*,0.1%,?,-3.9%[1.84 µM],-4.8%
Cc1cc(Cl)ccc1OCC(=O)NCC1Cc2cc(-c3cnccn3)ccc2O1 (stereo unspecified),.,.,2.0%,.,.
Cc1cc(C2=NNC(=NC3CC3)SC2)c(C)n1-c1ccccc1,6.51µM*,-2.6%,39.8µM*,0.3%,0.0%
Cn1c(=O)c2c(nc(NCc3ccco3)n2CCc2ccccc2)n(C)c1=O,20.6µM*,8.0%,1.8%,-15.3%,-0.5%
O=c1oc2cc(O)ccc2cc1-c1ccccc1,?,7.3%,1.6%,0.5%,.
CCCS(=O)(=O)c1ncc(Cl)c(C(=O)N(Cc2ccccc2)Cc2ccco2)n1,16.4µM*,?,-1.0%,?,1.9%
CCSc1nnc(NC(=O)NC(C)(C(F)(F)F)C(F)(F)F)s1,?,4.1%,20µM*,-5.1%,2.6%
CCOc1cc(/C=N/NC(=O)CSc2nncn2C)ccc1OC(=O)c1ccc(Cl)cc1,20.6µM*,0.2%,1.0%,3.4%,1.0%
Cc1cc(C)c(NS(=O)(=O)c2cc(-c3onc(C)c3C)ccc2C)c(C)c1,?,-0.6%,1.8%,8.5%,3.8%
Cc1csc2c(=O)sc(NC(=O)c3ccco3)nc12,-18.1%,?,0.9%,-0.5%,0.1%
O=[N+]([O-])c1ccccc1N/N=C\c1ccccc1Cl,?,10µM*,0.5%,-2.3%,0.3%
N#Cc1nc(Nc2cccc([N+](=O)[O-])c2)nc(NC2CCCC2)n1,16.4%,.,.,-2.4%,.
NC(=O)CC(NC(=O)Cc1ccc(Br)cc1)c1ccc(NC2CCCCCCC2)c([N+](=O)[O-])c1 (stereo unspecified),?,-1.3%,1.2%,?,.
